A short description of assay [1]: compounds altering viability of human ES cells (AID 493140; call rule not given here;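 also: cells exposed to compounds for four days before counting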). As to conditions: human embryonic stem cell survival screen; stronger effect = higher value.
Assay [2] is described as follows: P. berghei load reduction in hepatocytes – cell-based, HepG2, luciferase luminescence, HepG2 viability, primary screen (AID 624349).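 Also: 100% = mean of DMSO negative control wells on the same plate.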 The conditions noted are these: P. berghei liver stage in HepG2, luciferase luminescence, concentration not given here; parasite load remaining: stronger effect = lower value; viability: measured here: HepG2 viability without parasites.
The target in assay [3] is 6-phosphogluconate dehydrogenase, decarboxylating (Homo sapiens) (UniProt P52209). Nature of the assay: inhibition of human phosphogluconate dehydrogenase – biochemical, recombinant enzyme, NADPH absorbance, primary screen (AID 1159550;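 active = at least 20% inhibition of 6-phosphogluconate dehydrogenase activity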). As to conditions: recombinant 6PGD, NADPH absorbance 341 nm; at 10 µM; stronger effect = higher value.
Assay [4] can be described thus: EMT-state selective cytotoxicity in co-culture – imaging, PC-3E GFP, TEM4-18 mCherry, primary screen (AID 1345086;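 active = compounds killing one labelled cell type while sparing the other, by normalised counts and ratio limits, not self-fluorescent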;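 as to all read-outs here: cells exposed to compound for 72 h before imaging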;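 as to red/green cell ratio (normalised): normalised mesenchymal count divided by normalised epithelial count so high means epithelial killing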). The conditions noted are these: PC-3E GFP / TEM4-18 mCherry co-culture, imaging cell counts, at 1 µM; for red/green cell ratio (normalised): actives lie on both sides, counts scaled to control wells, 1 = unselective.
Assay [5] in a line: viability loss with induced miR-34 in A549 – imaging, A549 dox-inducible miR-34, nuclei and caspase counts, primary screen (AID 1347080;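 active = compounds whose cell count with miR-34 switched on is under 0.7 times the count with it off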). The conditions noted are these: A549 miR-34 inducible, Hoechst nuclei count, 48 h.
The target in assay [6] is Mitogen-activated protein kinase 7 (Homo sapiens) (UniProt Q13164). Nature of the assay: Gal4-ERK5 driven luciferase induction – cell-based, HTS, primary screen (AID 1508626;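 active = luciferase signal above three times the same-plate solvent-only control wells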;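 also: luciferase driven by Gal4-ERK5 fusion binding five Gal4 sites before minimal TATA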). The conditions noted are these: HeLa Gal4-ERK5 transactivation, 18 h, at 5 µM, stronger effect = higher value.
A short description of assay [7]: blockers of polyQ-driven CASP3 activation – cell-based (AID 1583). As to conditions: polyglutamine-induced caspase-3 activation, cell assay; stronger effect = higher value;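 tested at 10 µM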.
Assay [8] is described as follows: yeast 75Q aggregation reduction – 75Q-TubU reporter (AID 1593). The conditions noted are these: Yeast 75Q polyglutamine aggregation reporter.
Assay [9] is described as follows: restoration of touch response, mutant HTT neurons – whole organism, C. elegans mechanosensory neurons, N-terminal huntingtin (AID 1599). The conditions noted are these: C. elegans polyQ-huntingtin mechanosensory neurons, stronger effect = higher value.
Assay [10] in a line: blockers of cytochrome c efflux from mitochondria – biochemical, purified mitochondria (AID 1603).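 Also: mouse liver mitochondria challenged with calcium chloride; signal normalized to the plate average as 100%.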 As to conditions: stronger effect = lower value.
The nature of assay [11]: polyglutamine aggregate formation blockers (AID 1604). The conditions noted are these: polyglutamine-induced protein aggregation inhibition assay; stronger effect = higher value; tested at 2.5 µM.
A short description of assay [12]: glutamate transport activators, MN-1 cells, MN-1 cell line (AID 1612).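 Also: tested at 1 µM final; 0% = mean of DMSO vehicle wells on each plate; positive means more glutamate uptake than control and negative means less.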 As to conditions: MN-1 motor neuron cells, stronger effect = higher value.
Assay [13] is described as follows: GFP-Q80 aggregate reduction, neuronal-like cells, cell-based, NGF-treated PC12, GFPQ80 (AID 1614).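 Also: lower means fewer inclusions and 0 means no inclusions at all.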 As to conditions: PC12 NGF-treated GFP-polyQ80 inclusion reduction.
A short description of assay [14]: 75Q-TubH aggregate inhibition, S. cerevisiae, yeast (AID 1616). The conditions noted are these: S. cerevisiae 75Q-TubH polyglutamine aggregation suppression; stronger effect = higher value.
Assay [15] concerns the target NAD(+) hydrolase SARM1 (Homo sapiens) (UniProt Q6SZW1). Nature of the assay: blocking NAD cleavage by SARM1 SAM-TIR – cell lysate, NAD-Glo luminescence (AID 1508614;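 active = compound whose remaining NAD level is above about 45 nM, limit read from the data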;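 also: higher remaining NAD means stronger inhibition of SARM1 NADase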). As to conditions: SAM-TIR HEK293T lysate NADase, at 1 µM, stronger effect = higher value.
Assay [16] has as its target ATP-dependent translocase ABCB1 (Homo sapiens) (UniProt P08183). Nature of the assay: P-glycoprotein substrate transport blockade – cell-based (AID 377; in the data active = fluorescence slope change above about 50%). As to conditions: MDR1-expressing cells, fluorescent substrate accumulation slope; stronger effect = higher value; concentration not given here.
The mark [17] stands for this setting: measured here: epithelial PC-3E GFP cell survival.
Setting [18] is: measured here: mesenchymal TEM4-18 mCherry cell survival.
[19] abbreviates: stronger effect = lower value, cell number ratio, induced over uninduced.
The mark [20] stands for this setting: measured here: relative caspase fold change +Dox/-Dox.
Setting [21] is: measured here: total cells with miR-34 induction, stronger effect = lower value.
[22] abbreviates: measured here: total cells without miR-34 induction.

The structures appear in SMILES notation. Where “and” joins values, the source holds several entries; their conditions need not be identical. Equal entries are not always repeated. Records with an inconclusive call do not appear. For some of these results: Potency and affinity values are given separately. A structure can be active in one record and inactive in another. Calls of active or inactive are those of the source. Rule as the data show it, unless noted: active = parasite load remaining mostly below about 12% (no sharp cut-off); inactive = mostly above about 10%.

The values that follow come from PubChem BioAssay.

Chain of Mitogen-activated protein kinase 7 (Homo sapiens) (Q13164 whole entry, looked up, the tested form may be a part): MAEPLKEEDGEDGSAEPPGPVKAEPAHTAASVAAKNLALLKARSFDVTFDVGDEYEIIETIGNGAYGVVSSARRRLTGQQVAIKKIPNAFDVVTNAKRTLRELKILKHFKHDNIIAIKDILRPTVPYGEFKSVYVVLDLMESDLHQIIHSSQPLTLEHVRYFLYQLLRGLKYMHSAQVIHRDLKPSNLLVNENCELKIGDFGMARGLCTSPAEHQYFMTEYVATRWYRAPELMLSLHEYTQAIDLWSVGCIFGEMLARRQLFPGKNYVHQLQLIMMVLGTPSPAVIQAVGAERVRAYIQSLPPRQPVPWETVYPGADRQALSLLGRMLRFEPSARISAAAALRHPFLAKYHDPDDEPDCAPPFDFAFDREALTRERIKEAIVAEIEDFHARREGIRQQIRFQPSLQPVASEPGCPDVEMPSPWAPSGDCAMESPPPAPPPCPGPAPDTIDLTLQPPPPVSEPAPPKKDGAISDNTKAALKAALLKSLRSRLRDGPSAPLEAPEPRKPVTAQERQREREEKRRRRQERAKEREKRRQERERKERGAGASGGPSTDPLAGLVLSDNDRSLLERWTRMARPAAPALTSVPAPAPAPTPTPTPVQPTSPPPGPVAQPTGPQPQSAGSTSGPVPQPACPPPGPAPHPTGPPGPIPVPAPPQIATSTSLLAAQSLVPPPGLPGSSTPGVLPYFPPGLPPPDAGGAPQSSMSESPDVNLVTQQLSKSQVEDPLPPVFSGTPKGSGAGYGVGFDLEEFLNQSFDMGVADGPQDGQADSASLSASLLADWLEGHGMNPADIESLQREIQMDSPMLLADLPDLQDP
Chain of 6-phosphogluconate dehydrogenase, decarboxylating (Homo sapiens) (P52209 whole entry, looked up): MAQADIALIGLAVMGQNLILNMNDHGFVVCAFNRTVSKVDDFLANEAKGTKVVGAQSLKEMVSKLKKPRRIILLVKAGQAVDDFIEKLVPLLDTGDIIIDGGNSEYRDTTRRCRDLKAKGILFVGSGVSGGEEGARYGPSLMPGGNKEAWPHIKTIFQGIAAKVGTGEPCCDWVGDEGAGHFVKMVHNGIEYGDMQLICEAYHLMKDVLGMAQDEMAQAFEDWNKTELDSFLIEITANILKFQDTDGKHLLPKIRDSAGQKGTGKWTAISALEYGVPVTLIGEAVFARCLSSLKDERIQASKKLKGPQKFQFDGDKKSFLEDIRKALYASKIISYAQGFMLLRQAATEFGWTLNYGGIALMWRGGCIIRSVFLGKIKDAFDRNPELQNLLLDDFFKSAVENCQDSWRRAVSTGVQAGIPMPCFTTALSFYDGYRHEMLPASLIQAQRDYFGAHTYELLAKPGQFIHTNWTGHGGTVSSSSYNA
Chain of NAD(+) hydrolase SARM1 (Homo sapiens) (Q6SZW1 whole entry, looked up): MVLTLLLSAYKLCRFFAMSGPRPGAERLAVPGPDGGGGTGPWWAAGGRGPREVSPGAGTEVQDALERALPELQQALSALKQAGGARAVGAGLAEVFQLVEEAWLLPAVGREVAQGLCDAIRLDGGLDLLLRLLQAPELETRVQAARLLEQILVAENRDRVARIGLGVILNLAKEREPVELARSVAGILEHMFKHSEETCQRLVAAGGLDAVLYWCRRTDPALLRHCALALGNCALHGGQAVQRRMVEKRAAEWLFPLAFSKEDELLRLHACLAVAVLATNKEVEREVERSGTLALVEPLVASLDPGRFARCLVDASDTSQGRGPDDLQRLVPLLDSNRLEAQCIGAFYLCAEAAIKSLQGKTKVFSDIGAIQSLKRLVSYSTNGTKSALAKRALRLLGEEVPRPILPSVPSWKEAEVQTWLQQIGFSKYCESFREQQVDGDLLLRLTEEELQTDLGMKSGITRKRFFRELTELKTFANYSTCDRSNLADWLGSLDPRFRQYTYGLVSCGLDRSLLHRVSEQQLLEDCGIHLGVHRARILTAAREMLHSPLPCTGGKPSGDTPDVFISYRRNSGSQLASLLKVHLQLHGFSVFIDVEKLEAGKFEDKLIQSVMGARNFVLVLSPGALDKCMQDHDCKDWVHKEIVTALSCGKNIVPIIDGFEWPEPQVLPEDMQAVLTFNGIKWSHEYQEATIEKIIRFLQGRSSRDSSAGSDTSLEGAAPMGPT
Chain of ATP-dependent translocase ABCB1 (Homo sapiens) (P08183 whole entry, looked up): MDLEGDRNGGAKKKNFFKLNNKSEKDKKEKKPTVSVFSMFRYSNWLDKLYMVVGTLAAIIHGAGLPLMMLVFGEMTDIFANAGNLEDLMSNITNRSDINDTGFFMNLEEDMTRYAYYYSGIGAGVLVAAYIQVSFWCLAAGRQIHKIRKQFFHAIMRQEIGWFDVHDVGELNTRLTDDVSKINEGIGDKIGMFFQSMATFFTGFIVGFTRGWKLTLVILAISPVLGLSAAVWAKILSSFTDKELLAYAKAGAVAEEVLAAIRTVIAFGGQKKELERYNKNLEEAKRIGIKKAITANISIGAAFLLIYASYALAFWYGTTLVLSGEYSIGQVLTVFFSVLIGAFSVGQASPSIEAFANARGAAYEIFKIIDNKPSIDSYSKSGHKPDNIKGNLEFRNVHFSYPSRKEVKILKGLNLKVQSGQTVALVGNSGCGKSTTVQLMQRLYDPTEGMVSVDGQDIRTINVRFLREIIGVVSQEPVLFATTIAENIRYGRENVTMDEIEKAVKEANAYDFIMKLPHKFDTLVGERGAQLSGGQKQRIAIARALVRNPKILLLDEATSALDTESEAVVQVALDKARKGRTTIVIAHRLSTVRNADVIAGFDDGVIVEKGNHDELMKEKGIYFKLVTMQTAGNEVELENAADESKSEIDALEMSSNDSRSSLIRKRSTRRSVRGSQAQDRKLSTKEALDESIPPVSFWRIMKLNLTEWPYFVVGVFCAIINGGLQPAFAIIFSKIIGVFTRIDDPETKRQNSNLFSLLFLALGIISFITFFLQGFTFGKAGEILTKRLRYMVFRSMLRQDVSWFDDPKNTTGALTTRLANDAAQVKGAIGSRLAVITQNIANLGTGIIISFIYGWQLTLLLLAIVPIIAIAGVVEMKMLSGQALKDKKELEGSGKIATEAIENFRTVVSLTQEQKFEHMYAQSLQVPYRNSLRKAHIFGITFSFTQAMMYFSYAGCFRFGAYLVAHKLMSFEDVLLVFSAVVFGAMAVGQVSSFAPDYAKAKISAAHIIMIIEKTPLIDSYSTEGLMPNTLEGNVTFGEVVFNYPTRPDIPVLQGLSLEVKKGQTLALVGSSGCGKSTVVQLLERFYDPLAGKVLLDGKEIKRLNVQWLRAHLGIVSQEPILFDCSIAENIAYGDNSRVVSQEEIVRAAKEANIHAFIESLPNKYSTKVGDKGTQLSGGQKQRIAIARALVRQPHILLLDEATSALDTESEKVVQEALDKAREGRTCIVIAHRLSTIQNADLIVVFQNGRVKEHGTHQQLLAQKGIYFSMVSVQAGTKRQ

The term viability denotes a read-out of living cells in per cent, often relative to untreated cells. As a reminder, the inhibition is the relative decrease from the control value, in per cent. With `Cc1[nH]ccc2c1[nH]c1cc(=O)ccc12`, in [1], the survival was 3 (inactive). Further, the parasite load remaining in assay [2] is 74.5% (inactive) and 99.2% (inactive) and 81.5% (inactive). The viability in assay [2] is 88.4% and 65.9% and 69.9%. Also, the inhibition in [3] is 8.86% (inactive). In addition, in assay [4], the red/green cell ratio (normalised) is 0.84 (inactive). For the same molecule, the normalised cell number in assay [4] (setting [17]) amounted to 1; in assay [4] (setting [18]) it was 0.83. The values for the fold change in [5] (setting [19]) and in assay [5] (setting [20]) were 0.837 (inactive) and 1.33, respectively. Moreover, the figures for the cell count in assay [5] (setting [21]) and in assay [5] (setting [22]) were 6490 and 7750, respectively. Also, in assay [6], the luciferase signal is 76 AU (inactive).
Turning to `Cn1nnnc1SCC1=C(C(=O)O)N2C(=O)C(NC(=O)C(OC=O)c3ccccc3)C2SC1` (stereo not drawn), the inhibition in [7] was 20.1%; in [3], 0.99% (inactive). Further, the score in [8] is 1.46. In [9], the rescue above control is -9.96. In addition, in [10], the cytochrome c release ratio came to 1.54. In assay [11], this molecule showed an inhibition of aggregation of 91.6%. The glutamate uptake change in assay [12] was -5.89%. Moreover, the inclusion score in assay [13] is 2. Besides, the aggregation suppression score in assay [14] amounted to 1.26. Further, the parasite load remaining in [2] was 85.6% (inactive) and 51.5% (inactive). Moreover, the viability in assay [2] is 73.8% and 102%. In addition, in assay [4], the red/green cell ratio (normalised) is 0.82 (inactive). The normalised cell number in [4] (setting [17]) was 1.29; in [4] (setting [18]), 1.06. The fold change is 0.922 (inactive) in assay [5] (setting [19]) and 2.94 in assay [5] (setting [20]). For the same molecule, the cell count in [5] (setting [21]) was found to be 11600; in assay [5] (setting [22]), 12600.
In the case of `NC(N)=O`, the inhibition was 5.74% in [7] and -2.6% (inactive) in assay [3]. In addition, the score in [8] turned out to be 1.17. In [9], this molecule displayed a rescue above control of 4.79. For the same molecule, the cytochrome c release ratio in assay [10] was determined as 1.04. Also, in assay [11], the inhibition of aggregation came to 43.7%. Moreover, the glutamate uptake change in assay [12] is -1.11%. This molecule also registered an inclusion score in [13] of 2. The molecule also registered an aggregation suppression score in [14] of 1.21. Also, the parasite load remaining in [2] is 107% (inactive) and 54.8% (inactive). Also, the viability in assay [2] was 72.7% and 99.5%. The red/green cell ratio (normalised) in assay [4] is 0.95 (inactive). For the same molecule, the values for the normalised cell number in assay [4] (setting [17]) and in assay [4] (setting [18]) were 1.22 and 1.16, respectively. Also, the values for the fold change in assay [5] (setting [19]) and in assay [5] (setting [20]) were 0.93 (inactive) and 2.44, respectively. The results for the cell count in assay [5] (setting [21]) and in assay [5] (setting [22]) were 12300 and 13300, respectively. Further, in assay [15], the remaining NAD is 10 nM (inactive). Further, the luciferase signal in [6] was 52 AU (inactive).
In the case of `COc1ccc([C@@H]2CC(=O)c3c(O)cc(O)cc3O2)cc1O`, in assay [16], the fluorescence slope change is 5.5% (inactive). Besides, the inhibition was 11% in assay [7] and 4.68% (inactive) in [3]. This molecule also displayed a score in assay [8] of 0.56. The molecule also gave a rescue above control in [9] of 6.5. The cytochrome c release ratio in assay [10] is 0.93. For the same molecule, the inhibition of aggregation in assay [11] amounted to 17%. Further, the glutamate uptake change in assay [12] is 0%. The molecule also yielded an inclusion score in assay [13] of 2. The molecule also had an aggregation suppression score in assay [14] of 0.264. Moreover, the survival in assay [1] is 17.8 (inactive). Besides, the parasite load remaining in assay [2] was 25.2% (inactive) and 110% (inactive). Besides, the viability in assay [2] is 46.9% and 88%. The red/green cell ratio (normalised) in assay [4] was 0.91 (inactive). Also, the figures for the normalised cell number in assay [4] (setting [17]) and in assay [4] (setting [18]) were 1.28 and 1.16, respectively. Also, the fold change is 0.922 (inactive) and 1.13 (inactive) in assay [5] (setting [19]); 1.33 and 0.691 in assay [5] (setting [20]). The cell count in assay [5] (setting [21]) is 8710 and 6120; in assay [5] (setting [22]), 9450 and 5440. The luciferase signal in [6] was 48 AU (inactive).
Consider `CCN(CC)Cc1ccc(Nc2ccnc3cc(Cl)ccc23)cc1O`, for which the inhibition in assay [7] is -50.2%; in assay [3], 4.92% (inactive). Further, the score in assay [8] turned out to be 1.49. In assay [9], this molecule had a rescue above control of 8.25. Also, the cytochrome c release ratio in [10] was 0.74. For the same molecule, the inhibition of aggregation in assay [11] amounted to 65.5%. Also, the glutamate uptake change in assay [12] was 1.51%. Further, the aggregation suppression score in [14] stood at 1.68. Moreover, the parasite load remaining in assay [2] is -0.345% (active) and 0.905% (inactive). The viability in assay [2] was 63% and 59.3%. Also, the red/green cell ratio (normalised) in assay [4] is 0.8 (inactive). The normalised cell number in [4] (setting [17]) came to 1.14; in assay [4] (setting [18]), 0.91. The fold change is 0.936 (inactive) in assay [5] (setting [19]) and 0.896 in assay [5] (setting [20]). The cell count in assay [5] (setting [21]) was 8520; in assay [5] (setting [22]), 9100.
